Several values for one entry are separate records, joined by “and”; a condition that tells them apart may be missing. Equal entries are not always repeated. Hit rate of the full screen: of about 5,500 compounds, about 2,000 (36%) were called active. Roughly 18% stayed inconclusive and do not appear here. Rule as the data show it: active = normalized growth mostly below about 0.91 (no sharp cut-off); inconclusive = no clear call, values can overlap the other calls; inactive = mostly above about 0.92. This is one part of the list.
Assay: chemical genetic growth profiling, strain panel (AID 1159580);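 also: tested at 20 µM; growth read once vehicle control cultures reached saturation at 30 °C; 1 = growth at the plate median or of vehicle wells; lower values mean less growth of the strain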
Conditions: growth OD
[1] = S. cerevisiae deletion strains, locus YAL013W, strain DEP1, active compounds read low
[2] = S. cerevisiae deletion strains, locus YBR229C, strain ROT2, active compounds read low
[3] = S. cerevisiae deletion strains, locus YDL101C, strain DUN1, active compounds read low
[4] = S. cerevisiae deletion strains, locus YDR150W, strain NUM1, active compounds read low
[5] = S. cerevisiae deletion strains, locus YEL061C, strain CIN8, active compounds read low
[6] = S. cerevisiae deletion strains, locus YGR078C, strain PAC10, active compounds read low
[7] = S. cerevisiae deletion strains, locus YGR229C, strain SMI1, active compounds read low
[8] = S. cerevisiae deletion strains, locus YHR030C, strain SLT2, active compounds read low
[9] = S. cerevisiae deletion strains, locus YJR043C, strain POL32, active compounds read low
[10] = S. cerevisiae deletion strains, locus YJR075W, strain HOC1, active compounds read low
[11] = S. cerevisiae deletion strains, locus YKL190W, strain CNB1, active compounds read low
[12] = S. cerevisiae deletion strains, locus YLR039C, strain RIC1, active compounds read low
[13] = S. cerevisiae deletion strains, locus YLR262C, strain YPT6, active compounds read low
[14] = S. cerevisiae deletion strains, locus YMR263W, strain SAP30, active compounds read low
[15] = S. cerevisiae deletion strains, locus YNL153C, strain GIM3, active compounds read low
[16] = S. cerevisiae deletion strains, locus YNL322C, strain KRE1, active compounds read low
[17] = S. cerevisiae deletion strains, locus YPL055C, strain LGE1, active compounds read low
[18] = S. cerevisiae deletion strains, locus YPL241C, strain CIN2, active compounds read low

Measured: normalized growth

CNCCc1ccccn1
inactive: [1] 1.01 | S. cerevisiae deletion strains, locus YBR021W, strain FUR4, active compounds read low 1.02 | [2] 1.01 | S. cerevisiae deletion strains, locus YCL029C, strain bik1, active compounds read low 1.04 | S. cerevisiae deletion strains, locus YDL035C, strain GPR1, active compounds read low 0.992 | S. cerevisiae deletion strains, locus YDL074C, strain BRE1, active compounds read low 1.03 | [3] 1.01 | S. cerevisiae deletion strains, locus YDL134C, strain PPH21, active compounds read low 1.01 | S. cerevisiae deletion strains, locus YDL185W, strain tfp1, active compounds read low 1.02 | S. cerevisiae deletion strains, locus YDL192W, strain arf1, active compounds read low 1.02 | S. cerevisiae deletion strains, locus YDR101C, strain arx1, active compounds read low 1.01 | [4] 1.01 | S. cerevisiae deletion strains, locus YDR162C, strain NBP2, active compounds read low 1.01 | S. cerevisiae deletion strains, locus YDR318W, strain mcm21, active compounds read low 1.02 | S. cerevisiae deletion strains, locus YDR388W, active compounds read low 1.01 | S. cerevisiae deletion strains, locus YDR502C, strain sam2, active compounds read low 1.01 | [5] 1.01 | S. cerevisiae deletion strains, locus YER110C, active compounds read low 1.02 | S. cerevisiae deletion strains, locus YER155C, strain BEM2, active compounds read low 1 | S. cerevisiae deletion strains, locus YER167W, strain BCK2, active compounds read low 1.01 | S. cerevisiae deletion strains, locus YGL078C, strain dbp3, active compounds read low 1.01 | S. cerevisiae deletion strains, locus YGL086W, strain mad1, active compounds read low 1 | S. cerevisiae deletion strains, locus YGL248W, strain PDE1, active compounds read low 1 | [6] 1.03 | S. cerevisiae deletion strains, locus YGR135W, strain pre9, active compounds read low 1.01 | [7] 1.02 | S. cerevisiae deletion strains, locus YGR252W, strain gcn5, active compounds read low 0.958 | [8] 1.01 and 1.04 | S. cerevisiae deletion strains, locus YHR079C, strain IRE1 (second series), active compounds read low 1.02 | S. cerevisiae deletion strains, locus YHR079C, strain IRE1, active compounds read low 1.04 | S. cerevisiae deletion strains, locus YHR094C, strain hxt1, active compounds read low 1.01 | S. cerevisiae deletion strains, locus YHR129C, strain ARP1, active compounds read low 0.996 | S. cerevisiae deletion strains, locus YHR200W, strain rpn10, active compounds read low 1.01 | S. cerevisiae deletion strains, locus YIL066C, strain RNR3, active compounds read low 1.02 | S. cerevisiae deletion strains, locus YIL073C, strain SPO22, active compounds read low 1.06 | S. cerevisiae deletion strains, locus YIL125W, strain kgd1, active compounds read low 1 | S. cerevisiae deletion strains, locus YIR030C, strain dcg1, active compounds read low 1.01 | S. cerevisiae deletion strains, locus YJL095W, strain BCK1, active compounds read low 1.04 and 1.03 | S. cerevisiae deletion strains, locus YJL134W, strain LCB3, active compounds read low 1 | S. cerevisiae deletion strains, locus YJL168C, strain set2, active compounds read low 1.01 | S. cerevisiae deletion strains, locus YJL187C, strain SWE1 (second series), active compounds read low 1.02 | [9] 1.02 | S. cerevisiae deletion strains, locus YJR066W, strain TOR1, active compounds read low 0.978 | [10] 1.02 | S. cerevisiae deletion strains, locus YKL009W, strain mrt4, active compounds read low 1.07 | S. cerevisiae deletion strains, locus YKL068W, active compounds read low 1.01 | S. cerevisiae deletion strains, locus YKL085W, strain MDH1 (second series), active compounds read low 1.01 | S. cerevisiae deletion strains, locus YKL085W, strain MDH1, active compounds read low 1.01 | [11] 1.01 | S. cerevisiae deletion strains, locus YKR001C, strain vps1, active compounds read low 1.01 | [12] 1.02 | S. cerevisiae deletion strains, locus YLR058C, strain SHM2, active compounds read low 1.01 | S. cerevisiae deletion strains, locus YLR102C, strain apc9, active compounds read low 1.02 | S. cerevisiae deletion strains, locus YLR113W, strain HOG1, active compounds read low 1.03 | [13] 1.02 | S. cerevisiae deletion strains, locus YLR268W, strain sec22, active compounds read low 1.04 | S. cerevisiae deletion strains, locus YLR330W, strain CHS5, active compounds read low 1.01 | S. cerevisiae deletion strains, locus YLR342W, strain FKS1 (second series), active compounds read low 1.02 | S. cerevisiae deletion strains, locus YLR371W, strain rom2, active compounds read low 1.02 | S. cerevisiae deletion strains, locus YLR418C, strain cdc73, active compounds read low 1.03 | S. cerevisiae deletion strains, locus YML016C, strain PPZ1, active compounds read low 1 | S. cerevisiae deletion strains, locus YML032C, strain rad52, active compounds read low 1.03 | S. cerevisiae deletion strains, locus YML124C, strain tub3, active compounds read low 1.01 | S. cerevisiae deletion strains, locus YMR078C, strain ctf18, active compounds read low 1.02 | S. cerevisiae deletion strains, locus YMR223W, strain ubp8, active compounds read low 1.01 | [14] 1.03 | S. cerevisiae deletion strains, locus YMR307W, strain GAS1, active compounds read low 0.966 | S. cerevisiae deletion strains, locus YNL067W, strain RPL9B, active compounds read low 1.02 | S. cerevisiae deletion strains, locus YNL128W, strain TEP1, active compounds read low 1.01 | [15] 1.01 | S. cerevisiae deletion strains, locus YNL183C, strain NPR1, active compounds read low 0.978 | S. cerevisiae deletion strains, locus YNL233W, strain BNI4, active compounds read low 1.01 | S. cerevisiae deletion strains, locus YNL250W, strain rad50, active compounds read low 1.03 | S. cerevisiae deletion strains, locus YNL271C, strain bni1, active compounds read low 1.02 | S. cerevisiae deletion strains, locus YNL298W, strain CLA4, active compounds read low 1.01 | S. cerevisiae deletion strains, locus YNL307C, strain MCK1, active compounds read low 1.02 | [16] 1.01 | S. cerevisiae deletion strains, locus YNR052C, strain pop2, active compounds read low 1.01 | S. cerevisiae deletion strains, locus YOL006C, strain TOP1, active compounds read low 1.08 | S. cerevisiae deletion strains, locus YOL012C, strain htz1 0.922 | S. cerevisiae deletion strains, locus YOL147C, strain pex11, active compounds read low 1.01 | S. cerevisiae deletion strains, locus YOR061W, strain CKA2, active compounds read low 1.01 | S. cerevisiae deletion strains, locus YOR069W, strain VPS5, active compounds read low 1.01 | S. cerevisiae deletion strains, locus YOR136W, strain idh2, active compounds read low 1.01 | S. cerevisiae deletion strains, locus YOR144C, strain elg1, active compounds read low 1.01 | S. cerevisiae deletion strains, locus YOR184W, strain ser1, active compounds read low 1.02 | S. cerevisiae deletion strains, locus YOR231W, strain MKK1, active compounds read low 1.02 | S. cerevisiae deletion strains, locus YOR316C, strain cot1, active compounds read low 1.01 | [17] 1.04 | [18] 1.01 | S. cerevisiae deletion strains, locus YPL256C, strain CLN2, active compounds read low 1.04 | S. cerevisiae deletion strains, locus YPR119W, strain clb2, active compounds read low 1.01 | S. cerevisiae deletion strains, locus YPR141C, strain kar3, active compounds read low 1.02 | S. cerevisiae deletion strains, locus YPR163C, strain tif3, active compounds read low 1.02 | S. cerevisiae deletion strains, locus YPR167C, strain met16, active compounds read low 1.01 | S. cerevisiae deletion strains, strain wtn01, active compounds read low 1.01 | S. cerevisiae strains, strain wild type, active compounds read low 1.01

Cc1ccc(C)c(NC(=S)N(CCc2ccccc2)CCc2ccccn2)c1
inactive: [1] 0.989 | [2] 0.983 | S. cerevisiae deletion strains, locus YCL061C, strain MRC1, active compounds read low 1 | [3] 1.04 | [4] 0.99 | [5] 0.953 | [6] 0.996 | [7] 0.974 | [8] 0.978 | S. cerevisiae deletion strains, locus YHR087W, strain rtc3, active compounds read low 0.958 | S. cerevisiae deletion strains, locus YJL187C, strain SWE1, active compounds read low 0.989 | [9] 1.01 | [10] 0.999 | [11] 0.964 | S. cerevisiae deletion strains, locus YLR058C, strain SHM2 (second series), active compounds read low 0.98 | S. cerevisiae deletion strains, locus YLR085C, strain ARP6, active compounds read low 0.928 | [13] 0.853 | S. cerevisiae deletion strains, locus YML094W, strain GIM5, active compounds read low 0.95 | S. cerevisiae deletion strains, locus YMR219W, strain ESC1, active compounds read low 0.996 | [14] 0.985 | [15] 1.01 | S. cerevisiae deletion strains, locus YNL298W, strain CLA4 (second series), active compounds read low 0.984 | [16] 0.974 | S. cerevisiae deletion strains, locus YNR030W, strain Alg12, active compounds read low 0.988 | [17] 0.946 | [18] 1.03 | S. cerevisiae deletion strains, locus YPR135W, strain CTF4, active compounds read low 0.942
active: [12] 0.606
